The list is not random: actives were taken first. Their share in the collection is about 1.3%.
Bcl-xL primary: inhibitors of human Bcl-xL; Q07817; GST-Bcl-xL / FITC-Bim BH3 peptide fluorescence polarization; inhibition, % at 10.9 µM; 320,000 compounds, 0.7% hits; AID 2129;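 active = inhibition above the mean of all tested compounds plus 3 SD, cutoff set per campaign, cut at about 30% in these data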;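 note: 0% = DMSO wells and 100% = unlabeled Bim-BH3 peptide competitor; inhibitors lower millipolarization by displacing the labeled peptide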
Keap1-Nrf2 PPI: disrupts human Keap1 binding to Nrf2 peptide; AID 504523; Keap1 Kelch-Nrf2 peptide fluorescence polarization, 1536-well; Q14145; 340,000 compounds, 0.15% hits; inhibition, % at 9.4 µM; in the data active = inhibition above about 12%; inconclusive = no clear call, values can overlap the other calls; inactive = below about 7.3%;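 note: human Keap1 Kelch domain with fluorescein labeled Nrf2 9mer peptide probe; 0% = neutral control wells and 100% = peptide positive control; higher means more block of Keap1 binding to Nrf2 peptide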
Target sequence (Q14145 whole entry, looked up, the tested form may be a part): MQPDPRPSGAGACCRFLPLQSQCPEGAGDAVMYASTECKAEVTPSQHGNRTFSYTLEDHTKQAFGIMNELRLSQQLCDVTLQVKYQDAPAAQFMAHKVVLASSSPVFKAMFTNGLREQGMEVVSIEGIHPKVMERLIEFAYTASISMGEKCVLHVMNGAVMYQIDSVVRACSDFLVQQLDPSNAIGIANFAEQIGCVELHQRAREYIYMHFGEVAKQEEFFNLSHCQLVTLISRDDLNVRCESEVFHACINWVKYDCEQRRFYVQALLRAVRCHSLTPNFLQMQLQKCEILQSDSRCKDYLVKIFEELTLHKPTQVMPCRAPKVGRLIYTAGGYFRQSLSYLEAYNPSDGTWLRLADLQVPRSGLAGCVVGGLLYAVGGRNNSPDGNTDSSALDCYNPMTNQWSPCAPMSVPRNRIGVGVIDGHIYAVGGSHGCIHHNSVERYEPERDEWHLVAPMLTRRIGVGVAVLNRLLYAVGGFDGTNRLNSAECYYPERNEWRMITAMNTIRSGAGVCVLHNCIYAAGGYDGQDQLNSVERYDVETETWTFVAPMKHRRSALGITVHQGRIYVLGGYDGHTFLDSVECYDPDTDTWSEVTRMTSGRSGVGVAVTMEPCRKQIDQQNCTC
C-LANA FP: KSHV C-LANA DNA binding inhibition | MBP-C-LANA/FAM-LBS DNA binding, fluorescence polarization | inhibition, % at 9 µM | 340,000 compounds, 0.078% hits | AID 504423;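 active = highest replicate inhibition at or above 60% at 9 µM, even if other replicates fall short; inactive = all replicates below 60% inhibition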;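 note: 0% = neutral control wells and 100% = 4 µM acridine orange control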
GLD-1 RNA inh: GLD-1-TGE RNA interaction inhibition (C. elegans). Q17339. purified GLD-1 + fluorescein TGE RNA, fluorescence polarization. inhibition, % at 5.96 µM. 320,000 compounds, 0.44% hits. AID 2280;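 active = percent inhibition above a per-plate cutoff, the plate mean of test compounds plus 3 SD, cut at about 30% in these data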;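 note: 0% = DMSO wells with GLD-1 and probe and 100% = wells lacking GLD-1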
E coli Lon inh: inhibitors of E. coli Lon protease. 360,000 compounds, 0.42% hits. inhibition, % at 7.94 µM. AID 602123. purified E. coli Lon protease, fluorescence polarization; in the data active = inhibition above about 13%, passing the limit was not always enough;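 note: 0% = enzyme with probe and DMSO and 100% = no enzyme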
MCL1 BIM primary: disrupts human MCL1 binding to BIM-BH3 peptide. Q07820. GST-MCL1 / FITC-Bim-BH3 fluorescence polarization. inhibition, % at 10.9 µM. 320,000 compounds, 0.68% hits. AID 2057;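 active = inhibition above the mean inhibition of all tested compounds plus 3 SD, set per campaign, cut at about 40% in these data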;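 note: 0% = DMSO wells and 100% = unlabeled Bim-BH3 peptide control; higher means more loss of mP so more displacement of Bim peptide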
* hit, by the source's call.

`COC/C=C/C1=CC2=CC(=O)C(C)(OC(=O)c3cnc4ccccc4n3)C(=O)C2=CN1CCc1ccccn1` (stereo unspecified) gave Bcl-xL primary 51.8*, GLD-1 RNA inh 31.5* and MCL1 BIM primary 55.1*.
`Cc1nc2c(=O)[nH]c(=S)[nH]c2[nH]c1=O` gave Keap1-Nrf2 PPI inconclusive, C-LANA FP 103.4* and E coli Lon inh -203.9.
`COc1ccc(CC2=C(O)c3ccccc3C(=O)C2=O)cc1` gave Bcl-xL primary 3.1, Keap1-Nrf2 PPI 0.4, C-LANA FP -0.8, GLD-1 RNA inh 0.4, E coli Lon inh 6.1 and MCL1 BIM primary 13.9.
For CCOC(=O)c1c(C)[nH]c(O)c1C=Nc1ccc(C(F)(F)F)cc1 the results were Bcl-xL primary -2.2, Keap1-Nrf2 PPI -25.9, C-LANA FP 2.1, GLD-1 RNA inh 36.8*, E coli Lon inh 2.6 and MCL1 BIM primary 7.2.
Screening COC(=O)CCCC1=CC2=CC(=O)C(C)(OC(=O)c3cnc4ccccc4n3)C(=O)C2=CO1 (stereo unspecified) returned Bcl-xL primary 95.0*, GLD-1 RNA inh 93.8* and MCL1 BIM primary 113.7*.
`COc1ccccc1/C=C/C=C1\Oc2c(ccc(O)c2CN(C)C)C1=O` gave Bcl-xL primary 53.5*, Keap1-Nrf2 PPI -40.9, C-LANA FP 11.4, GLD-1 RNA inh -6.5, E coli Lon inh -76.2 and MCL1 BIM primary 42.4*.
CC(=O)c1sc(NC(=O)C2CCCN2S(=O)(=O)c2ccccc2F)nc1C (stereo unspecified) was read as Bcl-xL primary 1.4, Keap1-Nrf2 PPI -1.4, C-LANA FP 1.9, GLD-1 RNA inh 2.9, E coli Lon inh -2.0 and MCL1 BIM primary 3.3.
`CCN(CC(=O)Nc1c(F)cccc1F)C(=O)COc1ccc2c(C)cc(=O)oc2c1` gave Bcl-xL primary 1.1, Keap1-Nrf2 PPI -2.4, C-LANA FP -2.5, GLD-1 RNA inh 3.2, E coli Lon inh 1.0 and MCL1 BIM primary 5.2.
For CCn1nc(C)c(CN2CCC(C(=O)Nc3cccc(-c4cccc(F)c4)c3)CC2)c1C the results were Bcl-xL primary 9.1, Keap1-Nrf2 PPI 1.6, C-LANA FP -1.1, GLD-1 RNA inh -2.4, E coli Lon inh -6.3 and MCL1 BIM primary 6.9.
CN(C)c1ccc(/C=C/c2cc[n+](C)cc2)cc1 was read as Bcl-xL primary 9.4, Keap1-Nrf2 PPI -26.9, C-LANA FP -13.5, GLD-1 RNA inh 94.6*, E coli Lon inh -84.4 and MCL1 BIM primary -5.4.
For CCC1(C)Cc2ccccc2/C(=C/C(=O)N2CCCCC2)N1 (stereo unspecified) the results were Bcl-xL primary 31.3*, Keap1-Nrf2 PPI -6.9, C-LANA FP -1.3, GLD-1 RNA inh 12.5, E coli Lon inh 7.2 and MCL1 BIM primary 31.2.
`Cc1ccc(NC(=O)c2oc3ccccc3c2NC(=O)C2CCCO2)cc1C` (stereo unspecified) gave Bcl-xL primary -0.5, Keap1-Nrf2 PPI 2.6, C-LANA FP -0.1, GLD-1 RNA inh -7.8, E coli Lon inh 0.3 and MCL1 BIM primary 2.8.
`CCOC(=O)CP(=O)(c1ccccc1)c1ccccc1` gave Bcl-xL primary -1.5, Keap1-Nrf2 PPI 1.0, C-LANA FP 1.5, GLD-1 RNA inh 4.3, E coli Lon inh -7.1 and MCL1 BIM primary -0.5.
Screening COc1cc(/C=C2\C(C)=C(C#N)c3nc(N)c(C#N)c(C)c32)ccc1OCC(=O)O returned Bcl-xL primary 34.5*, Keap1-Nrf2 PPI -3.0, C-LANA FP 0.6, GLD-1 RNA inh 6.0, E coli Lon inh -11.6 and MCL1 BIM primary 33.8.
Cc1ccc(N2CCOCC2)c2c1C(=O)c1ccccc1C2=O was read as Bcl-xL primary 2.1, Keap1-Nrf2 PPI -0.4, C-LANA FP 1.3, GLD-1 RNA inh 2.5, E coli Lon inh -7.3 and MCL1 BIM primary 0.5.
`O=C(NCc1ccccc1)C1CCN(S(=O)(=O)c2ccc(Cl)cc2)CC1` gave Bcl-xL primary -3.3, Keap1-Nrf2 PPI -3.0, C-LANA FP 11.8, GLD-1 RNA inh 4.7, E coli Lon inh 2.1 and MCL1 BIM primary -10.9.
`CC(C)(C)OC(=O)NCCCCC1=CC2=CC(=O)C(C)(O)C(=O)C2=CO1` (stereo unspecified) gave Bcl-xL primary 10.3, Keap1-Nrf2 PPI 1.4, C-LANA FP 2.1, GLD-1 RNA inh 13.1, E coli Lon inh -0.9 and MCL1 BIM primary 19.9.
`CCn1c(C)c(C2=CCN(S(=O)(=O)c3ccccc3)CC2)c2ccccc21` gave Bcl-xL primary 20.3, Keap1-Nrf2 PPI -5.9, C-LANA FP 0.5, GLD-1 RNA inh 32.2*, E coli Lon inh -3.3 and MCL1 BIM primary -1.1.
C[N+]1=C(/C=C/Nc2ccccc2Cl)C(C)(C)c2ccccc21 was read as Bcl-xL primary 1.2, Keap1-Nrf2 PPI -16.6, C-LANA FP -2.7, GLD-1 RNA inh -7.6, E coli Lon inh -13.8 and MCL1 BIM primary -29.6.
`C=CCN1C(=O)/C(=C2/Sc3ccc(OC)cc3N2C)SC1=Nc1ccccc1` gave Bcl-xL primary 5.7, Keap1-Nrf2 PPI -0.3, C-LANA FP 1.0, GLD-1 RNA inh 1.3, E coli Lon inh -4.1 and MCL1 BIM primary 1.6.
Screening CCCCC1=CC2=CC(=O)C(C)(OC(=O)c3cnc4ccccc4n3)C(=O)C2=CO1 (stereo unspecified) returned Bcl-xL primary 63.6*, GLD-1 RNA inh 96.5* and MCL1 BIM primary 96.0*.
